The text below walks through data of PubChem BioAssay.

Assay [1] has as its target ATP-dependent translocase ABCB1 (Homo sapiens) (UniProt P08183). The assay can be described thus: MDR1 (ABCB1) efflux transporter inhibition, cell-based (AID 377; in the data active = fluorescence slope change above about 50%). Conditions: MDR1-expressing cells, fluorescent substrate accumulation slope; stronger effect = higher value; concentration not given here.
Assay [2] is described as follows: hESC survival regulators, cell-based (AID 493140; call rule not given here;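 note: cells exposed to compounds for four days before counting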). Conditions: human embryonic stem cell survival screen; stronger effect = higher value.
Assay [3] is described as follows: liver-stage malaria parasite growth inhibition, primary screen, cell-based, HepG2, luciferase luminescence, HepG2 viability (AID 624349; in the data active = parasite load remaining mostly below about 12%, no sharp cut-off; inactive = mostly above about 10%;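 note: 100% = mean of DMSO negative control wells on the same plate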). The following applies: P. berghei liver stage in HepG2, luciferase luminescence, concentration not given here; parasite load remaining: stronger effect = lower value; viability: measured here: HepG2 viability without parasites.
Assay [4] is described as follows: stimulators of nuclear beta-catenin in C2C12, primary screen, imaging, WNT3A-conditioned medium, mouse C2C12, NPC library (AID 1117326; in the data active = nuclear beta-catenin stimulation mostly above about 4.2%, no sharp cut-off; inactive = mostly below about 10%). The following applies: stronger effect = higher value.
Assay [5] can be described thus: stimulators of insulin release from INS-1E, primary screen, cell-based, 5 mM glucose, NPC library (AID 1117329;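 active = compound raises insulin release from rat beta cells at 5 mM glucose, no numeric limit stated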). Conditions: rat INS-1E insulin secretion, at 10 µM, stronger effect = higher value.
Assay [6] in a line: growth inhibition of GSK3B-pretreated HCT116 cells – cell-based, CellTiter-Glo, 0.2 to 20 µM (AID 1117336;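 active = compounds lowering colon cancer cell viability after pretreatment blocking the GSK3B kinase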). Conditions: HCT116 viability after GSK3B inhibitor, at 20 µM, stronger effect = higher value. (In general: Cellular ATP, detected with luciferase, serves as a proxy for viable cell number.)
A short description of assay [7]: inhibition of endothelial tube formation, primary screen, imaging, VEGF stimulated, CD31 staining, tube area, NPC library (AID 1117340;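 active = compound that reduces growth-factor-driven endothelial tube area in a mixed cell culture, no cutoff stated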). The following applies: VEGF-stimulated ADSC/ECFC co-culture, at 10 µM, stronger effect = higher value.
Assay [8] in a line: glucagon-like peptide 1 release enhancers, primary assay, NCI-H716 cell line, NPC library (AID 1117341;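 active = compound raises GLP1 secretion from the human gut endocrine cells, with no numeric limit stated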). The following applies: NCI-H716 cells, at 10 µM, stronger effect = higher value.
A short description of assay [9]: HCT116 colon cancer cell growth inhibition, primary screen, CellTiter-Glo luminescence, NPC library (AID 1117342;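 active = compounds that lower survival of HCT116 colon cancer cells in the luminescence readout, no numeric limit stated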). The following applies: at 20 µM (top of the series).
Assay [10] in a line: CellTiter-Glo luminescent readout of SW480 viability loss, NPC library primary (AID 1117343;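 active = compounds that lower viability of the colon cancer cells in the luminescence readout, with no numeric limit stated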). The following applies: CellTiter-Glo luminescence; at 20 µM (top of the series) unless noted.
Assay [11] is described as follows: decreased DLD-1 cellular survival, CellTiter-Glo luminescent readout, NPC compound collection, primary HTS (AID 1117346;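 active = compounds that lower survival of DLD-1 colon cancer cells in the luminescence readout, no cutoff given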). Conditions: DLD-1 viability, CellTiter-Glo luminescence; at 20 µM (top of the series).
Assay [12] is described as follows: sensitizers of A549 cells to miR-34 induction, primary screen, imaging, A549 dox-inducible miR-34, nuclei and caspase counts (AID 1347080;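 active = compounds whose cell count with miR-34 switched on is under 0.7 times the count with it off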). The following applies: A549 miR-34 inducible, Hoechst nuclei count, 48 h.
The nature of assay [13]: survival rescue of mitochondrial mutant cells in low glucose, primary screen, MELAS cybrids, Rieske KO mouse fibroblasts, CellTiter-Glo (AID 1508586).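 Note: z relative to plate mean and SD of compound and empty wells.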
The mark [14] stands for this setting: stronger effect = lower value, cell number ratio, induced over uninduced.
[15] abbreviates: measured here: relative caspase fold change +Dox/-Dox.
Where [16] appears, read: measured here: total cells with miR-34 induction, stronger effect = lower value.
The mark [17] stands for this setting: measured here: total cells without miR-34 induction.
Setting [18] is: MELAS cybrid survival, CellTiter-Glo 48 h, stronger effect = higher value.
[19] abbreviates: Rieske KO mouse fibroblast survival, CellTiter-Glo 72 h.

“And” between values parts separate entries of the source, which are not always exact repeats. Equal entries are not always repeated. Results filed as inconclusive are left out. The source made the active and inactive calls.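 Rule for the calls, unless noted: active = mean z-score across replicates of 1.96 or higher in either the MELAS or the Rieske mutant cell line; inactive = the rest.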

ATP-dependent translocase ABCB1 (Homo sapiens), sequence (P08183 whole entry, looked up): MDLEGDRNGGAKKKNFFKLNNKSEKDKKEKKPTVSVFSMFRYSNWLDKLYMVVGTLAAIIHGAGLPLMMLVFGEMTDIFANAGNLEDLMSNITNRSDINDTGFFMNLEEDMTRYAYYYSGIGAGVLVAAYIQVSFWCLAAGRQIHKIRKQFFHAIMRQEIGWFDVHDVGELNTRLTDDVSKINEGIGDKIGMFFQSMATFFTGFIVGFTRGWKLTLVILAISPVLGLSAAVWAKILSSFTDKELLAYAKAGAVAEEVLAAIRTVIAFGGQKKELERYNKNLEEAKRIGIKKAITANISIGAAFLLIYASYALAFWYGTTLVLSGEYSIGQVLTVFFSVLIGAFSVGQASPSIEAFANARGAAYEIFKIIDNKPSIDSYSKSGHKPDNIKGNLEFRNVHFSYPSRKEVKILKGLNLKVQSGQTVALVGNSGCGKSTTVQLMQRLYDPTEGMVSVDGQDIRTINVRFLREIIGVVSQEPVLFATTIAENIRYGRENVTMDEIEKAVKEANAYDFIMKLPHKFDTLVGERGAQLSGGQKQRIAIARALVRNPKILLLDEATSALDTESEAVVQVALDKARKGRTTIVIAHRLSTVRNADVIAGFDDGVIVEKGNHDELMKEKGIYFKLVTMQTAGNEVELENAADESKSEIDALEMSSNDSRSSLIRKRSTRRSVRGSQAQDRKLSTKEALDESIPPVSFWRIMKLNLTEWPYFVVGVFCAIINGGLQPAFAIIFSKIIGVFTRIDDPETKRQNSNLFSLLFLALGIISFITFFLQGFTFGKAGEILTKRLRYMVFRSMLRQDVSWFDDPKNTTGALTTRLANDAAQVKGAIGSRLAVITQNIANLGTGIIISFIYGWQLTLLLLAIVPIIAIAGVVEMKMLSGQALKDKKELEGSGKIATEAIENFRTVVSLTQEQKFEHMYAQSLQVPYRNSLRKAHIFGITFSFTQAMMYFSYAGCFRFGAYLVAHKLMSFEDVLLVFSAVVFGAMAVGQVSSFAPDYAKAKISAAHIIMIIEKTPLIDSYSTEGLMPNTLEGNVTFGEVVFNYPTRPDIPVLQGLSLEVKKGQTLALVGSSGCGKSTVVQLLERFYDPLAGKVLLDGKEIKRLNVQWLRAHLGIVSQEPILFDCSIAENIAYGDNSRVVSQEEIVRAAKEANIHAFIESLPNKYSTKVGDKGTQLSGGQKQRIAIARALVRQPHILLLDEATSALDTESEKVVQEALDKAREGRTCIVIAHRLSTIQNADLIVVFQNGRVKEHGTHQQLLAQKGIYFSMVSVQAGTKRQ

The term viability denotes the share of living cells, or the viability signal relative to a control. With `Cc1c(-c2ccccc2)oc2c(C(=O)OCCN3CCCCC3)cccc2c1=O`, the fluorescence slope change in assay [1] was 112% (active). In assay [2], the survival was 21.4 (inactive). For the same molecule, in [3], the parasite load remaining was 46% (inactive) and 89.3% (inactive). The viability in [3] was 49.7% and 89.5%. Besides, the nuclear beta-catenin stimulation is -2.4% (inactive) in assay [4] (at 10 µM) and -1% in assay [4] (stimulation, at 2 µM). The insulin secretion stimulation in assay [5] was 2.9% (inactive). For the same molecule, the viability decrease in assay [6] is -5.1% (inactive). In [7], the tube area decrease is 19.4% (inactive). Moreover, in assay [8], the GLP1 secretion stimulation was -5.1% (inactive). Further, in assay [9], the inhibition of viability is 5.5% (inactive). In addition, the viability decrease (inhibition) in assay [10] is 4.4% (inactive); in assay [11] it was -0.8% (inactive). Also, the fold change in assay [12] (setting [14]) is 0.916 (inactive) and 1.06 (inactive); in assay [12] (setting [15]), 1.01 and 0.699. Besides, the cell count in assay [12] (setting [16]) was 8120 and 9090; in [12] (setting [17]), 8860 and 8560. The z-score in assay [13] (setting [18]) was -0.232 (inactive) and 0.0828 (inactive); in assay [13] (setting [19]), -0.166 and -0.00233.
Take `NS(=O)(=O)c1cc(C(=O)O)cc(N2CCCC2)c1Oc1ccccc1`: the survival in assay [2] was 11.5 (inactive). Besides, the parasite load remaining in assay [3] was 67.6% (inactive). The viability in [3] is 80.6%. Moreover, the nuclear beta-catenin stimulation in assay [4] (at 10 µM) was 0.5% (inactive); in assay [4] (stimulation, at 2 µM) it was -0.6%. Also, the insulin secretion stimulation in assay [5] is -1% (inactive). Also, the viability decrease in [6] is -7.05% (inactive). Moreover, the tube area decrease in assay [7] is -7% (inactive). The GLP1 secretion stimulation in assay [8] is 1.1% (inactive). Moreover, the inhibition of viability in assay [9] was 6.7% (inactive). Further, the figures for the viability decrease (inhibition) in [10] and in assay [11] were -4.4% (inactive) and -15.4% (inactive), respectively. The fold change in [12] (setting [14]) was 0.92 (inactive); in assay [12] (setting [15]) it was 0.688. The results for the cell count in [12] (setting [16]) and in assay [12] (setting [17]) were 8630 and 9380, respectively. The z-score is -0.17 (inactive) in assay [13] (setting [18]) and -0.69 in assay [13] (setting [19]).
Turning to `CCCNC(C)C(=O)Nc1c(C)csc1C(=O)OC` (configuration not stated), the survival in assay [2] was 18.4 (inactive). Moreover, the parasite load remaining in assay [3] was 137% (inactive). Further, the viability in assay [3] turned out to be 71.1%. Moreover, the nuclear beta-catenin stimulation is -0.2% (inactive) in assay [4] (at 10 µM) and 2% in assay [4] (stimulation, at 2 µM). Further, the insulin secretion stimulation in assay [5] was 4.8% (inactive). Moreover, in assay [6], the viability decrease is 1.9% (inactive). For the same molecule, the tube area decrease in assay [7] is 5.2% (inactive). Further, in assay [8], the GLP1 secretion stimulation is -3.4% (inactive). Besides, the inhibition of viability in [9] is 8.5% (inactive). Besides, the viability decrease (inhibition) in [10] and in assay [11] was 2.2% (inactive) each time. The fold change in assay [12] (setting [14]) was 0.925 (inactive) and 0.913 (inactive); in assay [12] (setting [15]), 0.61 and 0.602. Also, the cell count in assay [12] (setting [16]) is 8960 and 8560; in assay [12] (setting [17]), 9680 and 9380. Moreover, the z-score is -0.278 (inactive) and -0.744 (inactive) in assay [13] (setting [18]); -0.148 and -0.857 in assay [13] (setting [19]).
On to `CC[N+](C)(CC)CCOC(=O)C1c2ccccc2Oc2ccccc21`, for which, in [2], the survival was 18.2 (inactive). Besides, the parasite load remaining in assay [3] is 64.6% (inactive). Besides, in assay [3], the viability is 67.1%. For the same molecule, the nuclear beta-catenin stimulation in [4] (at 10 µM) was -0.9% (inactive); in assay [4] (stimulation, at 2 µM) it was 0.8%. Besides, the insulin secretion stimulation in assay [5] is 2.6% (inactive). In addition, the viability decrease in [6] was -10.2% (inactive). Also, the tube area decrease in assay [7] is -0.8% (inactive). For the same molecule, the GLP1 secretion stimulation in assay [8] is -4.5% (inactive). In assay [9], the inhibition of viability was 6% (inactive). Moreover, the viability decrease (inhibition) in [10] was 1.5% (inactive); in [11], -6.1% (inactive). For the same molecule, the fold change is 0.995 (inactive) in assay [12] (setting [14]) and 0.614 in [12] (setting [15]). The cell count worked out at 9340 in [12] (setting [16]) and 9380 in [12] (setting [17]). Further, the results for the z-score in assay [13] (setting [18]) and in [13] (setting [19]) were 0.613 (inactive) and 0.177, respectively.
On to `CN1CCN(CCCN2c3ccccc3Sc3ccc(S(=O)(=O)N(C)C)cc32)CC1`, for which the fluorescence slope change in assay [1] was 52.4% (active). In addition, in [2], the survival is 4.08 (inactive). The parasite load remaining in assay [3] was 35.2% (inactive) and 94.1% (inactive). Also, the viability in [3] is 47.9% and 85.3%. Also, the nuclear beta-catenin stimulation in assay [4] (at 10 µM) is 33.2% (inactive); in assay [4] (stimulation, at 2 µM), 0.3%. In addition, the insulin secretion stimulation in assay [5] was 12.3% (inactive). For the same molecule, the viability decrease in assay [6] is 99.5% (active). Moreover, the tube area decrease in assay [7] is 108% (active). Further, the GLP1 secretion stimulation in [8] was -2.9% (inactive). In addition, in assay [9], the inhibition of viability is 99.9% (active). The figures for the viability decrease (inhibition) in [10] and in [11] were 103% (active) and 95% (active), respectively. For the same molecule, the fold change in [12] (setting [14]) was 0.928 (inactive); in assay [12] (setting [15]), 1.43. The results for the cell count in assay [12] (setting [16]) and in assay [12] (setting [17]) were 7890 and 8500, respectively. Also, the values for the z-score in [13] (setting [18]) and in assay [13] (setting [19]) were 0.365 (inactive) and 0.522, respectively.
